The list is not random: actives were taken first. Their share in the collection is about 1.1%.
Eya2 inh: inhibitors of human Eya2 phosphatase activity; actives 0.006% (n = 330,000); recombinant Eya2, OMFP fluorescence dephosphorylation (OMFP is methylfluorescein phosphate); Potency, µM (top dose mostly 76.9 µM), without a hit: at the highest dose activity, negative = inhibition, hits mostly inhibitors; further: on the % scale 0 is the no-effect control and ±100 the full control effect
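Eya2 (0.2 uM) preincubated 10 min at ambient with compound, then OMFP substrate added at 50 uM; 10 min reaction in 50 mM HEPES pH 7.5, 50 mM NaCl, 5 uM MgCl2, 0.05% BSA, 1 mM DTT. Fluorescence read at Ex 485/Em 525 nm.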
12-LOX inh: ALOX12 (human) lipoxygenase inhibition; Potency, µM (top dose mostly 108 µM), inactives show at the highest dose activity change, negative = inhibition, hits mostly inhibitors; P18054; purified 12hLO, xylenol orange hydroperoxide absorbance; actives 1.1% (n = 580,000); further: on the % scale 0 is the no-effect control and ±100 the full control effect
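Hydroperoxide product was detected by ferrous iron/xylenol orange as the 573 to 405 nm absorbance ratio. Arachidonic acid at 40 uM (final) was turned over for 30 min at room temperature by 150 nM human 12hLO, pH 7.0 Hepes buffer, after 15 min compound preincubation.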
USP2a block: blocks human ubiquitin-specific protease USP2a; O75604; USP2 core, Ub-CHOP2 coupled fluorogenic reporter, 485/531; Potency, µM (titrated, usually from 38.3 µM), inactives show at the top dose activity change, negative = inhibition, hits mostly inhibitors; actives 0.01% (n = 330,000); AID 463254;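 further: plate controls were DMSO wells for no effect and full inhibition by NEM control for full effect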
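USP2 core (10nM final) preincubated 30min RT with compound in 20mM Tris-HCl pH 8.0, 2mM CaCl2, 2mM beta-mercaptoethanol, 0.05% CHAPS; 25nM Ub-CHOP2 plus 25nM reporter substrate added, fluorescence (Ex485/Em531) read after 60min.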
TSG101-PTAP inh: blocks PTAP/TSG101 interaction to inhibit HIV-1 budding | Q99816 | Fluorescence polarization, FITC-PTAP peptide / Tsg101 binding | AID 493005 | 340,000 tested, under 10 active | Potency, µM (series often up to 115 µM), for inactives: at the top dose activity change, negative = inhibition, hits mostly inhibitors; active means well fitted inhibition curve with a large enough effect in the main read-out, with a control signal flat, not every such curve was filed as active; inconclusive means small, poorly fitted or top-dose-only effect, or effect the other way, or a change in a side signal; inactive means no such curve, though single readings can be large or run the other way; further: % of control where 0% means no effect
Target sequence (Q99816 whole entry, looked up): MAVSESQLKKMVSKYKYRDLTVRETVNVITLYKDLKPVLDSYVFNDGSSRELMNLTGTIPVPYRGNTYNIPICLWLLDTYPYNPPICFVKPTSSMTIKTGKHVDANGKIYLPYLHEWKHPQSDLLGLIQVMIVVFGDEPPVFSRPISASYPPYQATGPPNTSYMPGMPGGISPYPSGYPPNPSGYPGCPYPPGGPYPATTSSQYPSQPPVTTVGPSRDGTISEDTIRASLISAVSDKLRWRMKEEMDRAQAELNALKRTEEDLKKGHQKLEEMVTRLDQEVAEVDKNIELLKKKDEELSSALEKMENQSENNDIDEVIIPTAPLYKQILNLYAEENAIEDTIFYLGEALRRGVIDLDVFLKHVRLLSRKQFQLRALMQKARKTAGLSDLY
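Compounds were pin-transferred onto Tsg101 binding domain (10 uM final) in HEPES pH 7.5 buffer, then FITC-PTAP peptide was added at 50 nM final. After 20 min at RT, polarization reported peptide displacement across a qHTS concentration series.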
Numbers without * were called inactive; ? = inconclusive; . = no result given; ! = a repeat was not active; [ ] = remark or other dose. Unless noted, the call rests on the fitted dose curve; in most records, active means well fitted curve in the direction sought with a large enough effect; inconclusive means small, poorly fitted or top-dose-only effect, or another doubt; inactive means no such curve, though single readings can be large; an effect the other way counts as inactive or inconclusive. Potency means the concentration at half of the fitted maximal effect.

SMILES | Eya2 inh | 12-LOX inh | USP2a block | TSG101-PTAP inh
N#Cc1c(-c2cccnc2)c2c([nH]c1=S)CCCC2 | -25.5% | ? | -0.6% | 1.8%
C#CCNC(=O)C1CN(c2cccc(Cl)c2)C(=O)N1 (stereo unspecified) | . | 50.1µM*! | . | .
O=C(O)CCCNC(=O)Cn1ccc2ccc(Br)cc21 | . | -9.1% | . | .
Cc1ccc(Cl)cc1NC(=S)NCCSc1ccccc1 | . | -94.8% | . | .
CC(=O)N1CC2(CCN(Cc3ccc(Cl)cc3)C2)Cc2ccccc21 (stereo unspecified) | . | 39.8µM* | . | .
COc1ccccc1C1CN(c2ccccc2)N=C1c1cccs1 (stereo unspecified) | 20.9% | 6.31µM* | -1.1% | 0.5%
Cc1ccccc1-n1cc(-c2ccnc(NC(C)Cc3ccncc3)n2)cn1 (stereo unspecified) | . | 78.6% | . | .
Cc1cccc(CSc2nnc(CCNC(=O)OC(C)(C)C)o2)c1 | 12.5% | 7.94µM* | 0.1% | -0.5%
COCc1cc(C)n(CC(=O)Nc2cc(C(F)(F)F)ccc2Cl)c(=O)c1C#N | . | -21.3% | . | .
O=C(Cc1cccs1)N1CCN(c2cc(C(F)(F)F)ncn2)CC1 | . | 35.5µM* | . | .
COc1cc(N=c2ssnc2Cl)c(OC)cc1Cl | 0.2% | 2.51µM*! | -1.6% | 3.0%
O=C(Cc1ccc(Cl)cc1)N/N=C/c1ccc(O)c(O)c1 | . | 14.1µM* | . | .
Cc1ccc(NC(=O)CN2CCN(C(=O)CN(C)Cc3cnn(-c4ccccc4)c3)CC2)cc1 | . | -53.2% | . | .
Fc1c(F)c(C(F)(F)F)c(F)c(F)c1Sc1cccc2cccnc12 | . | -2.6% | . | .
COc1ccc2c3c([nH]c2c1)[C@@H](CO)N(Cc1ccccc1Cl)CC31CN(C(=O)C2CC2)C1 | . | 15.8µM* | . | .
Cc1nn(C)c(C)c1CN(C)C(=O)CCCC(=O)O | -0.2% | 17.8µM* | 0.0% | -3.9%
Cc1ccsc1CNC(=O)c1nccnc1N | . | -2.2% | . | .
N#Cc1ccc2c(c1)nnn2-c1ccccc1 | . | 0.0% | . | 0.0%
Cc1ccc(-c2cc(Nc3ccccc3)nc(C)n2)cc1 | . | 7.08µM* | . | .
O=C(CCS(=O)(=O)c1cc2c3c(c1)CCN3C(=O)CC2)Nc1cccc(Br)c1 | . | 44.7µM* | . | .
Cc1ccc(-c2nc3ccc(Br)cn3c2Cc2ccsc2)cc1 | . | 3.16µM* | . | .
Cc1ccccc1-n1nnnc1SCC(=O)c1ccc(Br)s1 | . | 25.1µM* | . | .
COC(=O)[C@@H]1Cc2c([nH]c3ccccc23)[C@H]2C[C@@H](NCc3cccnc3)C[C@@H](c3ccc(OC(F)(F)F)cc3)N21 | . | 24.6% | . | .
COc1ccccc1/C=C/C=C(/C#N)C(=O)Nc1cc(C(F)(F)F)ccc1Cl | . | -26.7% | . | .
O=c1[nH]c2ccc(-c3csc(Nc4ccc(F)cc4)n3)cc2o1 | . | 17.8µM* | . | .
SMILES | Eya2 inh | 12-LOX inh | USP2a block | TSG101-PTAP inh
CCn1c(C)cc(C(=O)Cn2cnc3c2c(=O)n(C)c(=O)n3C)c1C | . | 1.1% | . | .
O=C(NC(NCc1ccccc1Cl)(C(F)(F)F)C(F)(F)F)c1ccccc1 | . | -10.5% | . | .
O[C@H]1CC[C@@H](Cc2cc(-c3ccc(F)cc3)on2)O[C@@H]1CNCc1cccnc1 | . | 22.7%[176 µM] | . | .
CN(C)c1ccc(C(N)=S)cc1 | . | 15.8µM* | . | .
COC(=O)C1=C(C)N(Cc2ccc(Br)cc2)C(=S)NC1c1ccccc1 (stereo unspecified) | . | 39.8µM* | . | .
O=C(c1ccccc1F)N1CCC2(C1)C(=NC1CCCC1)NC(=O)N2c1cc(F)cc(F)c1 (stereo unspecified) | . | 5.0%[6.33 µM] | . | .
CC1(C)CC(NC(=O)C2CCCC2)CC(C)(CNC(=O)C2CCCC2)C1 (stereo unspecified) | . | -11.8% | . | .
O=C(c1ccccc1)[C@@H]1[C@@H]2C(=O)N(c3ccc(F)cc3)C(=O)[C@@H]2C2CCCN21 (stereo partly specified) | 5.8% | ? | 9.5% | ?
O=C(c1cc(-c2ccccc2O)on1)N1CCc2ccccc2C1 | 7.5% | ? | -0.1% | 1.8%
S=C(NCCCCc1ccccc1)Nc1cccc(Cl)c1Cl | . | 25.1µM* | . | .
COc1ccc(OC)c(C2CC(=O)N3CN(c4ccccc4F)CSC3=C2C#N)c1 (stereo unspecified) | 0.1% | ? | -0.7% | -3.1%
COC(=O)C1=C(C)N(Cc2ccc(Br)cc2)C(=S)NC1c1cccc(Br)c1 (stereo unspecified) | . | 39.8µM* | . | .
N#Cc1ccc2sn(-c3ccccc3)c(=O)c2c1 | . | 0.355µM* | . | .
CCC(C(=O)N1CCCN(c2cc(-c3ccc(OC)cc3)[nH]n2)CC1)c1ccccc1 (stereo unspecified) | . | 53.5% | . | .
